Test results as given in PubChem BioAssay (NCATS).
Records with an inconclusive call do not appear. Unmarked numbers belong to inactive results. Active and inactive are the calls of the source. The call rests on the fitted dose curve; in most records, active means well fitted inhibition curve with a large enough effect; inconclusive means small, poorly fitted or top-dose-only effect; inactive means no such curve, though single readings can be large or run the other way.

Target: Retinaldehyde dehydrogenase 3 (Homo sapiens) (UniProt P47895)
Test: qHTS for Inhibitors of the Aldehyde Dehydrogenase Family (ALDH1A3) Confirmatory screens (AID 2061311); further: on the % scale 0 is the no-effect control and ±100 the full control effect; nearly all actives have a fitted effect of over 60% in size
Settings: ALDH inhibition qHTS; series mostly up to 46 µM; activity change, negative = inhibition: at the top concentration

Q: Which “activity change, negative = inhibition” value does the source give for `c1cn2cc(-c3ccc4cn[nH]c4c3)nc(Nc3ccc(N4CCOCC4)cc3)c2n1` here?
A: -4.8%

Q: With `N#CNC(=O)c1ccc(-n2cccc2/C=C2\NC(=O)N(CC(=O)Nc3cccc(F)c3)C2=O)cc1` as the compound, how does the “activity change, negative = inhibition” value read?
A: -3.41%

Q: Which “activity change, negative = inhibition” value does the source give for `COc1ccc(-c2csc(NC(=O)c3ccncc3NS(=O)(=O)c3ccc(C)cc3)n2)cc1` here?
A: -0.839%

Target: Retinal dehydrogenase 2 (Homo sapiens) (UniProt O94788)
Test: qHTS for Inhibitors of the Aldehyde Dehydrogenase Family (ALDH1A2) Confirmation screens (AID 2061314); further: nearly all actives have a fitted effect of over 65% in size; further: potency means the concentration at half of the fitted maximal effect; on activity, negative = inhibition: on the % scale 0 is the no-effect control and ±100 the full control effect
Settings: ALDH1A2 enzyme inhibition qHTS confirmation; series mostly up to 45.9 µM; activity, negative = inhibition: at the top concentration

Q: With `COc1ccc(C2Nc3ccccc3C(=O)N2Cc2ccccc2)cc1COc1ccc(C)cc1` (centres undefined) as the compound, how does the Potency read?
A: 5.65 µM (active)

Q: `COc1ccc(C(=O)N(Cc2ccco2)Cc2cccs2)c(O)c1` was tested. Which Potency did it give?
A: 22.5 µM (active)

Q: For `CNc1oc(-c2ccc3c(c2)OCCO3)nc1C#N`, which “activity, negative = inhibition” value is on record?
A: -15.2%

Q: For `Nc1ncc(-c2cccc(-c3nn4c(=O)cc(N5CCNCC5)nc4s3)c2)cn1`, which Potency is on record?
A: 11.3 µM (active)

Q: Which “activity, negative = inhibition” value does the source give for `CC(C)(O)C1CC=C(C(=O)OCC2OC(Oc3c(O)cc(C(=O)O)cc3O)C(O)C(O)C2O)CC1` (centres undefined) here?
A: 4.71% [at 25.6 µM]

Q: `NC(=O)C1CCN(c2nc(-c3ccc4occc(=O)c4c3)cs2)CC1` was tested. Which “activity, negative = inhibition” value did it give?
A: -15.9%

Q: How did the “activity, negative = inhibition” value turn out when `O=C(c1ccc(-c2cnc3c(O)cccc3c2)cc1)N1CCNCC1` was run?
A: -17.5%

Q: With `NC(=O)C1CCN(c2nc(-c3ccc4c(c3)OCCO4)cs2)CC1` as the compound, how does the “outcome” value read?
A: inactive

Q: With `O=[S+]([O-])(NCC#CCSc1nnc(-c2cccc3ccccc23)o1)c1ccc(F)cc1` as the compound, how does the “activity, negative = inhibition” value read?
A: -20%

Q: How did the “activity, negative = inhibition” value turn out when `Cc1c(-c2ccccc2)no[n+]1[O-]` was run?
A: 4.78%

Q: With `Cc1c(C(=O)OCC2CCCO2)[nH]c2c1C(=O)CCC2` (centres undefined) as the compound, how does the Potency read?
A: 28.3 µM (active)

Q: For `COc1ccc(C2Nc3ccccc3C(=O)N2Cc2cccnc2)cc1COc1ccc(NC(C)=O)cc1` (centres undefined), which Potency is on record?
A: 10.1 µM (active)

Q: `CC(=O)NC(C)c1cc(Cl)c2cccnc2c1O` (centres undefined) was tested. Which Potency did it give?
A: 28.3 µM (active)

Q: How did the Potency turn out when `O=C(/C=C/c1cccnc1)Nc1cccc([S+](=O)([O-])Nc2ccccc2F)c1` was run?
A: 11.3 µM (active)

Q: With `N#Cc1c(-c2cccc(O)c2)no[n+]1[O-]` as the compound, how does the Potency read?
A: 2.52 µM (active)

Q: Which Potency does the source give for `N#Cc1c(-c2ccc(Cl)c([N+](=O)[O-])c2)no[n+]1[O-]` here?
A: 2.83 µM (active)

Q: Which “activity, negative = inhibition” value does the source give for `[O-][n+]1onc(-c2ccccc2)c1/C=N/O` here?
A: 4.87%

Q: For `Cc1ccc(-c2cc(C(=O)Nc3cccc(S(N)(=O)=O)c3)c3ccccc3n2)cc1C`, which “activity, negative = inhibition” value is on record?
A: -27.9%

Q: How did the Potency turn out when `O=C1c2ccccc2NC(c2ccc(-c3ccc(-c4ccccc4)cc3)o2)N1O` (centres undefined) was run?
A: 5.65 µM (active)

Q: Which Potency does the source give for `COc1ccc(C2Nc3ccccc3C(=O)N2Cc2ccccc2)cc1COc1ccccc1OC` (centres undefined) here?
A: 8.96 µM (active)

Target: Retinaldehyde dehydrogenase 3 (Homo sapiens) (UniProt P47895)
Test: qHTS for Inhibitors of the Aldehyde Dehydrogenase Family (ALDH1A3) Primary screen (AID 2061315); further: potency means the concentration at half of the fitted maximal effect;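 on activity change, negative = inhibition: plate controls were DMSO vehicle for no effect and reference inhibitor for full effect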
Settings: ALDH inhibition qHTS; series mostly up to 56 µM; activity change, negative = inhibition: at the top concentration

Q: `O=C1CCc2cc(S(=O)(=O)Nc3cc(F)cc(Cl)c3)c(F)cc2N1` was tested. Which “activity change, negative = inhibition” value did it give?
A: 9.8%

Q: Which “activity change, negative = inhibition” value does the source give for `COc1ccc(C2Nc3ccccc3C(=O)N2Cc2ccccc2)cc1COc1ccc(C)cc1` (centres undefined) here?
A: 3.35%

Q: With `COc1ccc(C(=O)N(Cc2ccco2)Cc2cccs2)c(O)c1` as the compound, how does the “activity change, negative = inhibition” value read?
A: -3.48%

Q: With `CNc1oc(-c2ccc3c(c2)OCCO3)nc1C#N` as the compound, how does the “activity change, negative = inhibition” value read?
A: -12.9%

Q: Which “activity change, negative = inhibition” value does the source give for `Nc1ncc(-c2cccc(-c3nn4c(=O)cc(N5CCNCC5)nc4s3)c2)cn1` here?
A: 9.58%

Q: Which “activity change, negative = inhibition” value does the source give for `CC(C)(O)C1CC=C(C(=O)OCC2OC(Oc3c(O)cc(C(=O)O)cc3O)C(O)C(O)C2O)CC1` (centres undefined) here?
A: -15.7% [at 28 µM]

Q: `NC(=O)C1CCN(c2nc(-c3ccc4occc(=O)c4c3)cs2)CC1` was tested. Which “activity change, negative = inhibition” value did it give?
A: -3.46%

Q: `Cc1c(Cl)cccc1NS(=O)(=O)c1cc2c(cc1F)NC(=O)CC2` was tested. Which “activity change, negative = inhibition” value did it give?
A: -1.67%

Q: With `CCOC(=O)c1c(-c2ccccc2)no[n+]1[O-]` as the compound, how does the “activity change, negative = inhibition” value read?
A: -4.71%

Q: How did the “activity change, negative = inhibition” value turn out when `O=C(c1ccc(-c2cnc3c(O)cccc3c2)cc1)N1CCNCC1` was run?
A: 17.9%

Q: For `NC(=O)C1CCN(c2nc(-c3ccc4c(c3)OCCO4)cs2)CC1`, which “activity change, negative = inhibition” value is on record?
A: -14.9%

Q: Which “activity change, negative = inhibition” value does the source give for `CN(C)c1cccc(-c2csc(N3CCC(C(N)=O)CC3)n2)c1` here?
A: -17.1%

Q: `CC(C)(C)Nc1nc(C#N)nc(Nc2ccccc2)n1` was tested. Which “activity change, negative = inhibition” value did it give?
A: 1.97%

Q: How did the “activity change, negative = inhibition” value turn out when `O=[S+]([O-])(NCC#CCSc1nnc(-c2cccc3ccccc23)o1)c1ccc(F)cc1` was run?
A: 22.8%

Q: Which “activity change, negative = inhibition” value does the source give for `Cc1nnc(CN(C)c2ncnc3ccc(-c4ccc5c(c4)OCO5)cc23)o1` here?
A: 0.327%

Q: With `Cc1cc(C)nc(NC(=S)N2CCN(c3cncc4ccccc34)CC2)c1` as the compound, how does the “activity change, negative = inhibition” value read?
A: -20.4%

Q: Which “activity change, negative = inhibition” value does the source give for `Cc1c(-c2ccccc2)no[n+]1[O-]` here?
A: -2.06%

Q: Which “activity change, negative = inhibition” value does the source give for `Cc1noc(C)c1N[S+](=O)([O-])c1ccc(NC(=O)Cc2ccc(Cl)c(Cl)c2)cc1` here?
A: -3.08%

Q: How did the “activity change, negative = inhibition” value turn out when `Cc1c(C(=O)OCC2CCCO2)[nH]c2c1C(=O)CCC2` (centres undefined) was run?
A: -22.2%

Q: Which Potency does the source give for `O=C(Nc1ncc([N+](=O)[O-])s1)c1ccccc1O` here?
A: 2 µM (active)

Q: `COc1ccc(C2Nc3ccccc3C(=O)N2Cc2cccnc2)cc1COc1ccc(NC(C)=O)cc1` (centres undefined) was tested. Which “activity change, negative = inhibition” value did it give?
A: -1.74%

Q: With `CC(=O)NC(C)c1cc(Cl)c2cccnc2c1O` (centres undefined) as the compound, how does the “activity change, negative = inhibition” value read?
A: 8%

Q: With `O=C(/C=C/c1cccnc1)Nc1cccc([S+](=O)([O-])Nc2ccccc2F)c1` as the compound, how does the “activity change, negative = inhibition” value read?
A: -2%

Q: With `N#Cc1c(-c2cccc(O)c2)no[n+]1[O-]` as the compound, how does the “activity change, negative = inhibition” value read?
A: -2.53%

Q: Which “activity change, negative = inhibition” value does the source give for `N#Cc1c(-c2ccc(Cl)c([N+](=O)[O-])c2)no[n+]1[O-]` here?
A: -12.6%

Q: For `[O-][n+]1onc(-c2ccccc2)c1/C=N/O`, which “activity change, negative = inhibition” value is on record?
A: 5.12%

Q: How did the “activity change, negative = inhibition” value turn out when `Cc1ccc(-c2no[n+]([O-])c2C#N)cc1` was run?
A: -1.36%

Q: With `Cc1ccc(-c2cc(C(=O)Nc3cccc(S(N)(=O)=O)c3)c3ccccc3n2)cc1C` as the compound, how does the “activity change, negative = inhibition” value read?
A: -4.3%

Q: How did the “activity change, negative = inhibition” value turn out when `Cc1noc(C)c1-c1ccc2ncnc(NCc3ccc(F)cc3)c2c1` was run?
A: -14.4%

Q: How did the “activity change, negative = inhibition” value turn out when `O=C1c2ccccc2NC(c2ccc(-c3ccc(-c4ccccc4)cc3)o2)N1O` (centres undefined) was run?
A: 3.89%

Q: `COc1ccc(C2Nc3ccccc3C(=O)N2Cc2ccccc2)cc1COc1ccccc1OC` (centres undefined) was tested. Which “activity change, negative = inhibition” value did it give?
A: -0.231%

Q: For `O=C(O)CN1C(=O)N/C(=C\c2cccn2-c2ccc(P(=O)(O)O)cc2)C1=O`, which “activity change, negative = inhibition” value is on record?
A: 22.6%

Q: With `O=c1[nH]c(CN2CCOCC2)nc2sc3c(c12)CCC3` as the compound, how does the “activity change, negative = inhibition” value read?
A: -7.1%

Q: With `c1cn2cc(-c3ccc4cn[nH]c4c3)nc(Nc3ccc(N4CCOCC4)cc3)c2n1` as the compound, how does the “activity change, negative = inhibition” value read?
A: 12.8%

Q: Which “activity change, negative = inhibition” value does the source give for `N#CNC(=O)c1ccc(-n2cccc2/C=C2\NC(=O)N(CC(=O)Nc3cccc(F)c3)C2=O)cc1` here?
A: 17.2%

Q: For `COc1ccc(-c2csc(NC(=O)c3ccncc3NS(=O)(=O)c3ccc(C)cc3)n2)cc1`, which “activity change, negative = inhibition” value is on record?
A: 20.9%
